Gal4-VP16 FLuc: counter-screen for ROR gamma inhibitors: Gal4-VP16 reporter; Drosophila S2 Gal4-VP16 UAS-luciferase, luminescence, 20 h; Potency, µM (series often up to 53.6 µM), usual class: inhibitors; 310,000 tested, 3.5% active;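 also: Gal4-VP16 expression switched on by copper sulfate through the metallothionein promoter; nearly all actives have a fitted effect of over 50% in size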
RORgamma inh: ROR gamma (mouse) transcription inhibition. 310,000 tested, 5.4% active. P51450. Potency, µM (doses to about 53.6 µM), usual class: inhibitors. Drosophila S2 Gal4-RORgamma UAS-luciferase reporter, 20 h; also: nearly all actives have a fitted effect of over 60% in size
Target sequence (P51450 whole entry, looked up, the tested form may be a part): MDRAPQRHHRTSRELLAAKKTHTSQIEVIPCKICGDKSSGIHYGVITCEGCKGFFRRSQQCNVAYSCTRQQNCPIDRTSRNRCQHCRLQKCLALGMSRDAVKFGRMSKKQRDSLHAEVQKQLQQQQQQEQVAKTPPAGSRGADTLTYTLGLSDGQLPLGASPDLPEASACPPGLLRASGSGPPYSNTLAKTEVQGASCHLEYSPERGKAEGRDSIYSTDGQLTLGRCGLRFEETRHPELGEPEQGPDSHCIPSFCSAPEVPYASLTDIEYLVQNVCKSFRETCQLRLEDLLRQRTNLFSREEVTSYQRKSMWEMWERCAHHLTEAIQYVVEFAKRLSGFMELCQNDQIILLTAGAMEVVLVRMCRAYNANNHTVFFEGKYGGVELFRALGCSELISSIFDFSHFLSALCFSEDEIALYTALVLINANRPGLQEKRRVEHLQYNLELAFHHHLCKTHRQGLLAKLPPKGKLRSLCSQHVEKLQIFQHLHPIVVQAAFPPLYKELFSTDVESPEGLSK
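Schneider cells (Drosophila), stable Gal4 DBD–ROR gamma + UAS-luc; 1 hr cmpd preincubation; Cu2+ induction 700 uM final; 20 hr ambient; luminescence.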
Luc counter: counter-screen: inhibitors of Kinase-Glo firefly luciferase; Potency, µM (doses to about 38.3 µM), hits mostly inhibitors; Kinase-Glo luciferase, ATP luminescence, 8 min; AID 1379; 200,000 tested, 0.28% active; Q27757; also: nearly all actives have a fitted effect of over 60% in size
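Recombinant Kinase-Glo luciferase, 10 uM ATP (linear range), luciferin; imidazole pH 7.2 / KCl / MgCl2 / Tween / BSA buffer; 8 min RT; luminescence.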
Each line names hits and unclear results; the compound was inactive in the other large screens. Shown are actives, neighbours in structure and some others; about 6.2% of the full set was active somewhere. Calls follow the shape of the dose curve; as a rule, active = well fitted curve in the direction sought with a large enough effect; inconclusive = small, poorly fitted or top-dose-only effect, or another doubt; inactive = no such curve, though single readings can be large; an effect the other way counts as inactive or inconclusive.

Cc1cc([N+](=O)[O-])ccc1-c1ccc(C2Nc3ccccc3C(=O)N2O)o1 (configuration not stated)	Gal4-VP16 FLuc 0.71µM, RORgamma inh inconclusive
O=C(N/N=C/c1ccc2nccnc2c1)c1ccccc1O	Gal4-VP16 FLuc inconclusive, RORgamma inh 6.3µM (no result: Luc counter)
COc1ccccc1N/C=C(\C#N)c1nc2ccccc2[nH]1	RORgamma inh inconclusive
CCOC(=O)C(C(=O)c1ccccc1)[C@H](CCc1ccccc1)NC(=O)OC (some centres not stated)	none
NS(=O)(=O)c1ccc(CCNC(=O)C(=O)NCC2OCCN2S(=O)(=O)c2ccc(Cl)cc2)cc1 (configuration not stated)	Gal4-VP16 FLuc 16µM (no result: Luc counter)
CC1CCC2C(C)(C)C3CC12CC[C@]3(C)O (some centres not stated)	none
CCOc1cc(C(=O)N/N=C(\C)Cc2ccc(OC)cc2)cc(OCC)c1OCC	none
C=CCOn1c(=O)c(-c2ccc(F)cc2)[n+]([O-])c2ccccc21	none (no result: Luc counter)
O=C1NN(c2ccc(F)cc2)C(=O)/C1=C\c1cnn(-c2ccccc2)c1	none
S=C(NCc1ccccn1)Nc1ccccc1Cl	Gal4-VP16 FLuc inconclusive, RORgamma inh 10µM
COC(=O)c1ccc(NC(=S)Nc2ccc3ccccc3c2)cc1	Gal4-VP16 FLuc inconclusive, RORgamma inh 12.6µM
CCc1ccc(NC(=O)NCC2CCN(Cc3cccc(Cl)c3)CC2)cc1	none (no result: Luc counter)
Cc1cccc(NC(=O)/C=C/c2ccc([N+](=O)[O-])s2)c1	Gal4-VP16 FLuc 3.16µM, RORgamma inh 6.31µM
O=C(CSc1nnc(-c2ccccc2)o1)N1CCc2ccccc2C1	none
CCOc1cccc2cc(C(=O)N3CC(C)OC(C)C3)c(=O)oc12 (configuration not stated)	none (no result: Luc counter)
COc1ccc(OCC(=O)Nc2ccccc2-c2ccccc2)cc1	none
CNC(=O)N(O)C1N(/N=C/c2ccc(N(C)C)cc2)C(=S)SC1(C)C (configuration not stated)	none (no result: Luc counter)
CC(C)C[C@@H](CC(=O)N[C@@H](CCCN)CC(=O)N[C@@H]1CCNC[C@H]1C(=O)N[C@H](CC(=O)N[C@@H](CCC(=O)O)CC(=O)O)CC(C)C)NC(=O)[C@@H]1CNCC[C@H]1N	none
Cc1cc(C)cc(NC(=S)/N=C(\N)Nc2nc(C)c3ccccc3n2)c1	Gal4-VP16 FLuc 3.2µM, RORgamma inh 2µM
COc1ccc(/C=C/C(=O)NC(C)CCc2ccccc2)cc1OC (configuration not stated)	none
Nc1c(-c2ccsc2)cnc2ncnn12	none
COc1cc(-c2noc(C)n2)cc(OC)c1OC	none (no result: Luc counter)
CC1CCCCN1CCCOC(=O)c1ccccc1 (configuration not stated)	none (no result: Luc counter)
CN1/C(=C\C(=O)COC(=O)c2ccc(O)c(O)c2)C(C)(C)c2ccccc21	Gal4-VP16 FLuc inconclusive, RORgamma inh inconclusive
CC(C)OC(=O)[C@@H]1CC[C@H](C)[C@@H](CCCC=O)O1	none
Clc1nc(-c2ccccc2)c2ccccc2n1	none (no result: Luc counter)
CC(C)CCOC(=O)C(C)Sc1n[nH]c(=O)[nH]c1=O (configuration not stated)	none (no result: Luc counter)
Cc1ccccc1N(C(=O)CS(=O)CC(=O)Nc1ccc(F)cc1)C(C)C(=O)NC(C)(C)C (configuration not stated)	none (no result: Luc counter)
CCCc1cc(C(=O)N/N=C/c2ccc(CC)s2)c2ccccc2n1	Gal4-VP16 FLuc 6.3µM, RORgamma inh 2.8µM
CCOc1ccccc1NC(=O)c1cccc(S(=O)(=O)N(Cc2ccccc2)c2ccccc2OC)c1	none
CC1(C(=O)NCc2ccc(Cl)c(Cl)c2)Oc2cccnc2NC1=O (configuration not stated)	none
CC(C)C[C@H](NC(=O)[C@H](CO)NC(=O)CNC(=O)[C@H](CCCCN)NC(=O)[C@H](CCCN=C(N)N)NC(=O)[C@H](C)NC(=O)[C@H](Cc1ccccc1)NC(=O)[C@@H](N)CCCN=C(N)N)C(=O)N[C@@H](CCCN=C(N)N)C(=O)N[C@@H](CCC(N)=O)C(=O)N[C@@H](CCCCN)C(=O)N[C@@H](CC(N)=O)C(=O)N[C@H](C(=O)O)C(C)C	none (no result: Luc counter)
C/C(CCC(C)C)=N\NC(=S)NCc1ccccc1	Gal4-VP16 FLuc inconclusive, RORgamma inh 4µM
O=C(Nc1nc2ccccc2s1)c1ccccc1[N+](=O)[O-]	RORgamma inh inconclusive (no result: Luc counter)
CCOC(=O)OCC1OC(C#Cc2ccc(Br)cc2)C=CC1OC(=O)OCC (configuration not stated)	none (no result: Luc counter)
Cc1ccc(C(=O)COC(=O)c2ccc(-c3cnc4ccccc4n3)cc2)cc1C	none
CC(C)(C)c1cc(C(=O)NNC(=O)Nc2ccccc2)n(Cc2ccccc2)n1	RORgamma inh 0.063µM (no result: Luc counter)
COc1ccc(C(=O)NC(=S)N2CCOCC2)cc1OC	Gal4-VP16 FLuc inconclusive, RORgamma inh 11.2µM
S=C(c1ccc(N2CCCC2)c(Br)c1)N1CCCCC1	RORgamma inh 20µM
COc1cc(Nc2c3c(nc4ccccc24)CCCC3)cc(OC)c1OC	RORgamma inh 11µM (no result: Luc counter)
Cc1ccc(C(=O)NN2CCOCC2)cc1[N+](=O)[O-]	none (no result: Luc counter)
CCCn1c(C(C)Nc2nc(C)cs2)nc2cc(Cl)c(Cl)cc21 (configuration not stated)	RORgamma inh inconclusive (no result: Luc counter)
O=C(N/N=C/C=C/c1ccccc1)c1cnccn1	RORgamma inh inconclusive
CC(=O)c1ccc(-n2c(-c3cc(-c4ccsc4)n[nH]3)n[nH]c2=S)cc1	Gal4-VP16 FLuc inconclusive, RORgamma inh inconclusive
O=C(/C=C\Nc1ccc2c(c1)OCO2)c1ccc(Cl)s1	none
NC(=O)c1ccccc1NC(=S)NC(=O)c1ccc(Br)o1	none
CC(=O)NN1C(=O)c2ccccc2NC1c1ccccc1O (configuration not stated)	Gal4-VP16 FLuc inconclusive, RORgamma inh 11.2µM (no result: Luc counter)
COc1ccc(C)cc1N1C(=N)/C(=C2/Nc3ccccc3S2)C(c2ccccc2)C1=O (configuration not stated)	Gal4-VP16 FLuc 8.91µM, RORgamma inh 2.51µM
S=C(NCCc1ccccc1)Nc1ccc(Br)cn1	Gal4-VP16 FLuc 5µM, RORgamma inh 0.28µM
NC(=S)N/N=C/c1ccc(-c2ccc(Cl)c(Cl)c2)o1	Gal4-VP16 FLuc 2µM, RORgamma inh 2.51µM
CC(=O)c1ccc(NC(=S)NC(=O)/C=C/c2ccc(F)cc2)cc1	RORgamma inh inconclusive (no result: Luc counter)
COc1ccccc1NC(=S)NCc1cccnc1	none
Cc1cccc(C)c1Nc1c(-c2ccsc2)nc2ncccn12	RORgamma inh inconclusive
O=C(NC(=S)Nc1ccc(S(=O)(=O)N2CCCC2)cc1)c1cccs1	Gal4-VP16 FLuc 12.6µM, RORgamma inh 4.47µM
CN[C@H](C)CCC=C(C)C	none (no result: Luc counter)
CCNC(=S)NNC(=O)c1csc2c1CCCC2	RORgamma inh 3.2µM
O=C(/C=C/c1ccco1)Nc1cccnc1Cl	none (no result: Luc counter)
N#C/C(=C\c1coc2ccccc2c1=O)C(N)=S	Gal4-VP16 FLuc inconclusive, RORgamma inh 12.6µM
Cc1noc(C)c1S(=O)(=O)N1CCc2nc(COc3ccccc3)c3c(c2C1)CO[C@@H](C)C3	none (no result: Gal4-VP16 FLuc, RORgamma inh)
CCCCOc1ccc(C(=O)Nc2cccc(C)n2)cc1	Gal4-VP16 FLuc inconclusive, RORgamma inh inconclusive
COc1ccc(N/N=C(\C#N)C(N)=O)cc1	none
CCN(CC)S(=O)(=O)c1cccc(C(=O)NC(C)C(c2cccs2)N2CCCC2)c1 (configuration not stated)	none
S=C(NCc1ccccc1)NCc1ccco1	Gal4-VP16 FLuc inconclusive, RORgamma inh 11.2µM (no result: Luc counter)
COc1ccc(Nc2nc(-c3cccs3)nc3ccccc23)c(OC)c1	none
COCC(=O)N(Cc1cc2cc(OC)ccc2[nH]c1=O)c1ccc(C)cc1	none
